In all, about 310,000 compounds went through this assay and about 14,000 (4.5%) showed an effect of 50% or more. Effects have a minus sign here. This is one part of a sample in which strong results are shown more often than they occur.
biological target: human ether-à-go-go-related gene (hERG) potassium channel (human, UniProt Q12809); assay: primary screen, population patch clamp on CHO cells stably expressing hERG; higher = less effect of the substance
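Further: peak tail current of the secondary pulse compared with the same well before compound.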

Chain of human ether-à-go-go-related gene (hERG) potassium channel (Q12809 whole entry, looked up): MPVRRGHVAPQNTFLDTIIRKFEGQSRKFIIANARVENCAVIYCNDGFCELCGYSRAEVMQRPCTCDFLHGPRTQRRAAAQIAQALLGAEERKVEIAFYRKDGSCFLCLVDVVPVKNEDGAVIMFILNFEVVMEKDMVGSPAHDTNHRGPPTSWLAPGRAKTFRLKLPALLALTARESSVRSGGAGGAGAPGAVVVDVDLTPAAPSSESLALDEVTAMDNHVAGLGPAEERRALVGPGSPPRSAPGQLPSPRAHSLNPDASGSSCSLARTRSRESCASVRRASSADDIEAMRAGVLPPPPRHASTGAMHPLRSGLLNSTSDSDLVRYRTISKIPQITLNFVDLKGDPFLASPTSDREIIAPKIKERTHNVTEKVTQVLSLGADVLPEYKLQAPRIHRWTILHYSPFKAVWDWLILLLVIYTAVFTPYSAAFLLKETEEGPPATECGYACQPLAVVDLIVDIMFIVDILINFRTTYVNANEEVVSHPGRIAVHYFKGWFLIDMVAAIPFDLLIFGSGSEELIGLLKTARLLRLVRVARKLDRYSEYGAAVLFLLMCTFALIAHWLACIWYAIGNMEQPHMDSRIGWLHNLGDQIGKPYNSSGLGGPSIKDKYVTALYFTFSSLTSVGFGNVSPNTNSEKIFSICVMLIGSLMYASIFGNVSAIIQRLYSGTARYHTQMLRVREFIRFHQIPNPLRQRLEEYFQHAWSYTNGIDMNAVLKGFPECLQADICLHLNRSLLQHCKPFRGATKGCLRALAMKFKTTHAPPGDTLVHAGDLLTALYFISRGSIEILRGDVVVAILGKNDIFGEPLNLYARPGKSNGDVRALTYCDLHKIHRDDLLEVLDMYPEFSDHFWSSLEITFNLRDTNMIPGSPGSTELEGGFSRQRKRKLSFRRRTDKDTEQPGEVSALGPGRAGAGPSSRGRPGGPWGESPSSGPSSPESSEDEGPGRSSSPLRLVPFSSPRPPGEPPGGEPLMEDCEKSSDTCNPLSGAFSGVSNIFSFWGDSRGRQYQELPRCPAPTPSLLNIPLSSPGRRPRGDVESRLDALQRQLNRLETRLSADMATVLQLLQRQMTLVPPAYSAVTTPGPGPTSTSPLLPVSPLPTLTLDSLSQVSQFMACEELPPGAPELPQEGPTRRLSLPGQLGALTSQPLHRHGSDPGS

Compound	hERG current change (%, negative = inhibition) at 10uM
O=C1CCC(C(=O)N2CCC(O)CC2)CN1CCc1ccc(Cl)cc1 (stereo not shown)	1.38%
Cc1ccccc1N1CCN(C2CCCN(C(=O)c3cc(CC(C)C)nn3C)C2)CC1 (stereo not shown)	-31.7%
Cc1cccc(C(C)Nc2ccc([N+](=O)[O-])cn2)c1 (stereo not shown)	-68.9%
Cc1ccc(NS(=O)(=O)c2ccc3[nH]c(=O)[nH]c3c2)cc1	21%
O=C(O)C1(c2ccccc2)CCN(S(=O)(=O)c2ccc(F)c(F)c2)CC1	2.44%
O=C(NN1C(=O)c2ccccc2NC1c1ccc([N+](=O)[O-])o1)c1ccc(Br)cc1 (stereo not shown)	-72.7%
O=C(c1cn(-c2ccccc2)nc1-c1ccccc1)N1CCOCC1	-4.6%
COc1ccc(CNC(=O)CCc2ccc(S(=O)(=O)N3CCCCCC3)cc2)cc1	-54.9%
COc1ccc(NC(=O)CCN2CCN(S(=O)(=O)c3ccc(Cl)cc3)CC2)cc1	-27.1%
CCOc1ccc(/C(O)=C2/C(=O)C(=O)N(CCN(CC)CC)C2c2cccs2)cc1 (stereo not shown)	8.37%
Cc1ccc(-n2cc(CNCCN3CCOC3=O)c(-c3cccc(C)c3)n2)cc1	-69.1%
O=C(c1ccc([N+](=O)[O-])cc1)N1CCN(C(=O)c2cccs2)CC1	-70.3%
CCCCc1cc(=O)oc2cc(C)cc(OC(C)C(=O)NCc3ccncc3)c12 (stereo not shown)	-36%
CCOCCCN(C(=O)c1snc(C(N)=O)c1N)C(C(=O)NCCC(C)C)c1ccc(F)cc1 (stereo not shown)	-23.6%
COC(=O)c1ccccc1NC(=S)N(Cc1ccc2c(c1)OCO2)Cc1cc2ccc(OC)cc2[nH]c1=O	-13.6%
Cc1c(Br)c([N+](=O)[O-])nn1C(C)C(=O)N1CCc2ccccc2C1 (stereo not shown)	-13.4%
CCn1c(-c2ccc(N)cc2)nc2ccccc21	4.21%
CC(C)(C)NC(=O)C(Cc1ccccc1)NS(=O)(=O)c1cccc2nsnc12 (stereo not shown)	-1.39%
O=C(NCCCl)NNc1c(Cl)cc(Cl)cc1Cl	10.3%
Brc1ccc(OCc2ccccc2)c(CNCC2CCCO2)c1.Cl (stereo not shown)	-50%
CCS(=O)(=O)N1CCC(C(=O)NCCCN2CCN(c3ccccc3F)CC2)CC1	-16.3%
CCCCOc1ccc(NC(=O)C(=O)NCCC2=CCCCC2)cc1	2.25%

Compound	hERG current change (%, negative = inhibition) at 10uM
COc1ccc(/C=N\NC(=O)c2ccc(-c3ccccc3)cc2)cc1COC(C)=O	-0.748%
COc1cc(OC)c(NC(=O)c2ccco2)cc1Cl	-14.3%
O=C(NCCc1c[nH]c2ccccc12)/C(=C\c1cccnc1)NC(=O)c1ccccc1F	-58.5%
O=C(Cn1cnc2ccccc2c1=O)N1CCN(Cc2ccc3c(c2)OCO3)CC1	-14%
O=C(NNS(=O)(=O)c1ccccc1)C(O)(c1ccccc1)c1ccccc1	7.23%
Cc1ccc(N2C(=O)c3ccccc3C2(O)c2ncc[nH]2)cc1 (stereo not shown)	15%
CC(C)OP(=O)(c1ccccc1)c1ccccc1	-3.71%
Cc1cc(NC(=O)c2cnn3cccnc23)n(-c2ccccc2)n1	-61.8%
O=C(CN1CCN(S(=O)(=O)c2ccccc2)CC1)Nc1ccc(Cl)c(Cl)c1	-16%
COc1ccc(N2CCN(CCC(=O)c3ccc4ccccc4c3)CC2)cc1	-11.2%
Cc1ccc(C)c(NC(=O)CN2C(=O)CNC2=O)c1	0.955%
O=C(c1ccc(F)cc1)C1CCN(C(=O)Nc2ccc(F)cc2)CC1	-71.7%
Cc1ccc(O)c(C2=Nc3ccccc3N=C(c3cccs3)C2)c1	12%
Cc1nn(C)c(C)c1S(=O)(=O)N(CC(=O)NCCCOC(C)C)c1ccc(C(C)C)cc1	-69.6%
CCCn1c(NC(=O)CCS(=O)(=O)c2ccc(C)cc2)nc2ccccc21	-24.2%
O=C(CCC1CCN(C(=O)c2ccccc2Cl)CC1)NCc1ccc(F)cc1	-18.9%
Cc1ccc(NC(=O)c2sc3nc(N4CCOCC4)c4c(c3c2N)CC(C)(C)OC4)cc1	5.7%
CC(C)Cn1c2nc3ccccc3nc2c2c(=O)n(CCN3CCOCC3)cnc21	-48.1%
CCN(CC)CCNCc1ccc(Br)cc1OCC(=O)NCc1ccccc1.Cl	-67.2%
Cc1cc(OCC(=O)N2CCN(c3ccccn3)CC2)cc(C)c1Br	-32.3%
Cc1cc(Nc2cccc(F)c2)n2nc(C)nc2n1	-12.1%

Reference: paper PMC4336329 (PLoS ONE, 2015)
